What follows are sequences tested against BEST2 (assay: pooled miR-30 sensor sort-seq; sequence = guide strand). Settings: shRNA.
Work on TGGAACTGCATGTCTTCTTTGG yielded a sensor-assay potency score (higher = more potent) of -0.925.
With TAAATCACAAGCTTCTCGAAGT the sensor-assay potency score (higher = more potent) was -0.564.
ATACATCTCGTCCACTGCCAGC showed a sensor-assay potency score (higher = more potent) of -1.42.

Each sequence was assayed against BIRC8 in the same assay as above. Settings: shRNA.
Sequence TAGATCTGCAACAAGAACCTCA has a sensor-assay potency score (higher = more potent) of 0.199.
TAGTTTGTACCAGAGCTCCCTC showed a sensor-assay potency score (higher = more potent) of -0.717.
TCGTATAGCTTCTTGTAGCATA was tested, and the sensor-assay potency score (higher = more potent) was -0.43.
With TCTTCTAGCAGATATTTGCAAC the sensor-assay potency score (higher = more potent) was -1.19.
In the case of TTCTTTTAGTTAGTGATGGTGT, the sensor-assay potency score (higher = more potent) is reported as 0.0164.
In the case of TTGCTTGAAATCAATAACCGCG, the sensor-assay potency score (higher = more potent) is reported as 0.0701.
For TTTCTTGGTAGTTTGTACCAGA, the sensor-assay potency score (higher = more potent) was -0.312.
Work on TTGTTAACGGAGTACATCCATG yielded a sensor-assay potency score (higher = more potent) of -1.22.
Sequence TTTACAAAGCTTCTCCTCTTGC has a sensor-assay potency score (higher = more potent) of -0.189.
In the case of TTTCTGTAGTGTCTTTCTGAGC, the sensor-assay potency score (higher = more potent) is reported as -1.49.
In the case of TTGAAATCAATAACCGCGCTGC, the sensor-assay potency score (higher = more potent) is reported as 1.02.
Sequence TGCAACAAGAACCTCAAGCGTT has a sensor-assay potency score (higher = more potent) of -0.815.

What follows are sequences tested against BMPR1B in the same assay as above. Settings: shRNA.
For TTGAGTACTAAAGATTTCTGTG, the sensor-assay potency score (higher = more potent) was 0.176.
In the case of TTGATGCACACAATCTCCCTCA, the sensor-assay potency score (higher = more potent) is reported as -0.279.
TTTCACCATCTGAATCTGCTTA gave a sensor-assay potency score (higher = more potent) of -0.0649.
TATTCTTCCACTATACCTCCTG was tested, and the sensor-assay potency score (higher = more potent) was 0.554.
Work on TTGTTGACTGAGTCTTCTGGAC yielded a sensor-assay potency score (higher = more potent) of -0.721.
TTCACCATCTGAATCTGCTTAG gave a sensor-assay potency score (higher = more potent) of -0.315.
TATTGTTGACTGAGTCTTCTGG showed a sensor-assay potency score (higher = more potent) of 0.00108.
TCTGTGATTAGGTACAACTGGG gave a sensor-assay potency score (higher = more potent) of 0.0109.
TAGGTCTTTATTACATTCGTTC showed a sensor-assay potency score (higher = more potent) of -0.881.
Sequence TATTACATTCGTTCCTTTCTGT has a sensor-assay potency score (higher = more potent) of 0.878.
TCATCCTCTTCTATCATCGTGA gave a sensor-assay potency score (higher = more potent) of 0.152.
In the case of TTTTACTTTTCAGATCTCGATG, the sensor-assay potency score (higher = more potent) is reported as -0.74.
TCATCGTGAAACAATATCCGTC showed a sensor-assay potency score (higher = more potent) of -0.268.
TTCTGTTCAAGCTCTCGTCCAA was tested, and the sensor-assay potency score (higher = more potent) was -0.142.
ATTTCTGTCTCTCTGAACCAGC gave a sensor-assay potency score (higher = more potent) of -0.623.
TCGTGAAACAATATCCGTCTGT gave a sensor-assay potency score (higher = more potent) of -0.0353.
TGATATATTTCTGTCTCTCTGA gave a sensor-assay potency score (higher = more potent) of 0.214.
Sequence TTACATTCGTTCCTTTCTGTGC has a sensor-assay potency score (higher = more potent) of -0.864.
With TTGATCTTCTTTGATGAGGAAT the sensor-assay potency score (higher = more potent) was -1.13.
In the case of TAGGTCATGATAAGGAAGCTGG, the sensor-assay potency score (higher = more potent) is reported as -0.2.
TCTGTCTCTCTGAACCAGCTGG was tested, and the sensor-assay potency score (higher = more potent) was -0.359.

Each sequence was assayed against BOLA1 in the same assay as above. Settings: shRNA.
TGATTCTTCTCTTTTCTCGGGT gave a sensor-assay potency score (higher = more potent) of 0.0423.
In the case of TGGGGGGCTAGTGTCCAGCTGA, the sensor-assay potency score (higher = more potent) is reported as -1.56.
TCTCGTTGCGAAGCTCTAGCAC was tested, and the sensor-assay potency score (higher = more potent) was -0.674.
For TAGTGAGTGATTCTTCTCTTTT, the sensor-assay potency score (higher = more potent) was -0.956.
Also: reference of the scale not given here.
